Screening results from PubChem.
Sampled rows, rich in hits. Any-hit rate of the full collection: about 4.2%.
Wnt act: Wnt/beta-catenin pathway activation; AID 743398; Wnt/beta-catenin reporter cell assay, activator, plate reader; activation, % at 9.35 µM; 300,000 tested, 1.2% active; in the data active means activation above about 30%, passing the limit was not always enough; inconclusive means no clear call, values can overlap the other calls;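 further: 0% = neutral control wells and 100% = positive control wells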
hgDAF12 agonist: agonists of H. glycines DAF-12 nuclear receptor; HEK293 GAL4-hgDAF12 UAS-luciferase reporter, agonist luminescence; normalized to butyrate control; activation, % at 6.8 µM; 370,000 tested, 1.8% active; AID 687014;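 active means activation above a cutoff set at the mean of all screened compounds plus 3 SD, cut at about 10% in these data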;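 further: 0% = DMSO wells and 100% = sodium butyrate wells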
hcDAF-12 act: activators of H. contortus DAF-12 nuclear receptor; HEK293 hcDAF-12 lit1-tk-luc reporter, luminescence; 0% DMSO, 100% Δ7-dafachronic acid; activation, % at 6.8 µM; 370,000 tested, 1.4% active; AID 652067;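 active means activation above the mean of all tested compounds plus 3 SD, cut at about 5.5% in these data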;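 further: 100% = response to 3 µM Δ7-dafachronic acid high control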
esBAF inh: blocks esBAF chromatin remodeling in mouse ES cells; Bmi1-luciferase knock-in reporter, 24 h; 100% = twice the neutral-well signal; reporter increase, % at 12.5 µM; 350,000 tested, 2% active; in the data active means activation above about 40%; inconclusive means no clear call, values can overlap the other calls;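 further: 0% = median of the plate's neutral control wells and 100% = double that signal; a rise in the Bmi1 reporter signal indicates esBAF inhibition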
ssDAF12 agonist: activates DAF-12 receptor from parasite S. stercoralis. HEK293 ssDAF-12/GRIP1 lit1-tk-luc reporter, luminescence; % of 3 µM dafachronic acid response. AID 652126. 370,000 tested, 1% active. activation, % at 6.8 µM;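 active means activation above the mean over all tested compounds plus 3 SD, cut at about 0.9% in these data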;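 further: 0% = DMSO-only wells and 100% = 3 µM delta7-dafachronic acid wells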
DAX1 StAR inh: blocks DAX1 repression of SF-1 activated StAR promoter; HEK293T StAR-luciferase reporter, SF-1/DAX-1 repression relief; inhibition, % at 6.8 µM; 370,000 tested, 1.1% active; AID 652010;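 active means inhibition above the mean over all tested compounds plus 3 SD, cut at about 3.6% in these data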;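 further: 0% = DAX-1 cells with DMSO and 100% = cells lacking DAX-1 with DMSO; higher inhibition means more luminescence from relief of DAX-1 repression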
An asterisk follows results filed as active; ? = inconclusive; . = not tested or not shown.

SMILES	Wnt act	hgDAF12 agonist	hcDAF-12 act	esBAF inh	ssDAF12 agonist	DAX1 StAR inh
O=C(/C=C\c1ccco1)c1ccc(NC(=O)c2ccco2)cc1	-2	11*	1	?	-1	1
COc1ccc(C(=O)CSc2nc(C)cc(=O)[nH]2)cc1	.	1	1	.	-1	0
Cc1ccc2c(CN(C)Cc3cccc(F)c3)cc(=O)oc2c1C	6	0	-2	50*	-1	1
COc1cc(NC(=O)Cc2ccc(Cl)cc2)ccc1NC(=O)c1ccco1	2	-2	-4	3	-2	-1
COc1cccc(Oc2nnnn2-c2ccccc2)c1	.	6	2	58*	-1	2
Cc1ccccc1CSc1nnc(C)n1N	0	0	-1	-7	-1	0
COc1ccc(OCc2cc(C(=O)N3CCCCCC3)no2)c(Cl)c1	17	9	-1	.	0	4.1*
Cc1ccc(S(=O)(=O)Nc2ccc3c(c2)CC(=O)N([C@@H](C)CO)C[C@@H](C)[C@@H](CN(C)CC2CCCCC2)O3)cc1	.	.	.	-5	.	.
COc1ccc(Cc2c(-c3ccccc3)nc3ccc(C)cn23)c(C)c1	7	14*	2	.	1.5*	3.9*
O=C(Nc1ccc(Cl)cn1)c1cc2c(s1)-c1ccccc1OC2	18	2	-2	?	-2	1
O=C1CCCN1CCCNc1ncnc2c1cnn2-c1ccc(Cl)cc1	8	1	-1	42*	0	0
N#C/C(=C/c1ccc(N2CCOCC2)o1)C(=O)Nc1ccccc1	50*	11*	5.9*	36	0	3
O=c1nc2sc3ccccc3n2c(=O)n1-c1ccc(Cl)cc1	13	6	4	46*	-1	2
O=C(CSc1nnc(C2CCCCC2)o1)Nc1ccccc1Cl	21	7	3	62*	0	1
O=C(Nc1cccnc1)c1ccc(C(=O)Nc2cccnc2)cc1	-1	0	0	.	-1	0
COCC(=O)Nc1ccc2c(c1)OC[C@@H](C)N(C(=O)NC(C)C)C[C@H](C)[C@@H](OC)CN(C)C2=O	.	.	.	-3	.	.
CCN(CC)c1ccc(NC(=O)c2cncc(Br)c2)cc1	.	13*	1	.	-1	2
CCC(=O)N/C(N)=N/c1nc(C)c2cc(OC)ccc2n1	.	9	4	55*	0	3
COc1ccc(OC)c2sc(N3CCCCC3)nc12	24	11*	0	46*	-1	-1
CC(C)CC#Cc1ccc2c(c1)O[C@H](CN(C)C(=O)C1CCCCC1)[C@@H](C)CN([C@@H](C)CO)S2(=O)=O	.	.	.	-2	.	.
Cn1ccnc1SCc1ccc([N+](=O)[O-])cc1	.	0	1	-5	-2	0
O=C(C[C@@H]1CC[C@H](NC(=O)Nc2ccc(C(F)(F)F)cc2)[C@@H](CO)O1)NCCN1CCCC1	.	.	.	5	.	.
O=C(C[C@H]1CC[C@H]2[C@@H](COC[C@H](O)CN2CC2CCOCC2)O1)NCC1CC1	.	.	.	3	.	.
COc1ccccc1CNC(=O)Cn1cccc1C(=O)c1ccccc1C	5	6	2	43*	0	0
CCCCOc1ccc(Cc2n[nH]c(=S)n2N)cc1	.	0	1	2	-2	0
SMILES	Wnt act	hgDAF12 agonist	hcDAF-12 act	esBAF inh	ssDAF12 agonist	DAX1 StAR inh
N/C(=N\OC(=O)C1CCCCC1)c1ccccn1	.	12*	2	.	0	2
CC(C)COc1ccc(C(=O)Nc2ncn[nH]2)cc1	6	1	4	45*	-1	0
CCc1ccc(NC(=O)CCc2nnc3ccc(N4CCCC4)nn23)cc1	4	0	-2	3	-1	-1
C[C@@H]1CN([C@@H](C)CO)C(=O)Cc2cc(NS(=O)(=O)c3ccc(F)cc3)ccc2O[C@H]1CN(C)C(=O)NC1CCCCC1	.	.	.	0	.	.
COc1ccc(C(=O)C[n+]2cc(Br)cc3ccccc32)cc1[N+](=O)[O-]	-2	2	5.9*	1	1.0*	0
O=C(Nc1ccc(Br)cc1Br)Nc1cccc2[nH]c([C@@H]3O[C@H](CO)[C@@H](O)[C@H](O)[C@H]3O)nc12	-3	5	0	-14	0.9*	1
C(#CC1CCCCC1)c1ccc2c(c1)COc1c3ccccc3nn1-2	35*	1	-1	?	-1	0
Cc1ccc(NC(=O)Nc2nnc(-c3ccccc3F)s2)cc1	33*	3	0	.	-1	1
O=C(C[C@@H]1C[C@@H]2c3cc(NC(=O)Nc4ccccc4)ccc3O[C@@H]2[C@@H](CO)O1)NCc1ccccn1	.	.	.	0	.	.
Clc1ccsc1-c1ccc2ccccc2n1	39*	10	3	49*	0	1
Cc1ccnc(NCc2cc(C)ccc2O)c1	-1	4	2	56*	0	1
O=C(O)C[C@H]1C[C@H]2c3cc(NC(=O)c4ccc5c(c4)OCO5)ccc3O[C@H]2[C@@H](CO)O1	.	.	.	-8	.	.
O=C(NCCc1ccccc1F)C(=O)Nc1nccs1	37*	1	0	29	-1	0
CN(C(=O)c1ccc2c(c1)CCN2S(C)(=O)=O)c1ccccc1	0	-3	-1	-1	-1	0
CC(C)Oc1cccc(C(=O)NC(=S)Nc2ccccc2)c1	14	12*	2	.	0	2
O=C(/C=C/c1cccs1)c1ccc(N2CCOCC2)cc1	7	11*	3	52*	0	1
COc1cccc(NC(=O)C(C)OC(=O)c2n[nH]c3ccccc23)c1 (stereo unspecified)	9	11*	1	31	0	-1
CC(=O)c1ccc(OCc2cc(C(=O)N3CCN4CCCC4C3)no2)cc1 (stereo unspecified)	1	-4	0	3	-1	-1
CCC(=O)N(C)C[C@H]1Oc2cc(C#CC3(O)CCCC3)ccc2S(=O)(=O)N([C@@H](C)CO)C[C@H]1C	.	.	.	-2	.	.
C[C@@H]1CN([C@H](C)CO)C(=O)Cc2cc(NC(=O)CCN3CCOCC3)ccc2O[C@H]1CN(C)Cc1ccccc1	.	.	.	0	.	.
COc1cccc(NC(=O)Nc2ccc3c(c2)C(=O)N(C)[C@@H]2CC[C@@H](CC(=O)NCCc4ccccc4)O[C@@H]2CO3)c1	.	.	.	9	.	.
CCCN1C[C@H](C)[C@@H](OC)CN(C)C(=O)c2cc(NC(=O)Nc3ccccc3F)ccc2OC[C@H]1C	.	.	.	-4	.	.
CCc1nnc(NC(=O)c2cccc(OC)c2)s1	.	6	3	.	0	3.9*
O=C(NC[C@@H]1[C@H](c2ccccc2)[C@H](CO)N1C(=O)C1CCC1)NC1CCCC1	.	.	.	0	.	.
